# Screening results as filed in PubChem.
# Shown are actives, neighbours in structure and some others; about 4.2% of the full set was active somewhere.
# tim23-1 inh = growth inhibitors of tim23-1 mutant yeast, primary screen, luminescence, uHTS; S. cerevisiae tim23-1 growth, BacTiter-Glo luminescence, 24 h; inhibition, % at 20 µM; 330,000 compounds, 1.3% hits; AID 463212, 2010;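 active means growth inhibition of the mutant yeast at or above 50%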;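 further: temperature-sensitive mutant grown at 25 °C; plate controls were DMSO-treated mutant yeast for no effect and medium wells lacking yeast for full effect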
# NALP1 yeast inh = NALP1 inflammasome inhibitors in reconstituted yeast, colorimetric, S. cerevisiae, triplicate retest; S. cerevisiae NALP1/ASC/caspase-1 growth, X-gal OD620, 72 h; inhibition, % at 10 µM; 280,000 compounds, 0.61% hits; in the data active means inhibition mostly above about 24%, no sharp cut-off; inactive means mostly below about 32%
# tim10-1 inh = growth inhibitors of tim10-1 mutant yeast, primary screen, luminescence, uHTS. S. cerevisiae tim10-1 ts strain growth, BacTiter-Glo, 24 h. inhibition, % at 20 µM. 330,000 compounds, 2.2% hits;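 active means inhibition of at least 40%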;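 further: mutant grown at 25 °C; 0% = DMSO wells with yeast and 100% = wells holding no yeast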
# TIM10 inh = growth inhibitors of isogenic TIM10 control yeast, primary screen, counter-screen for tim10-1 yeast inhibitor project, luminescence, uHTS | S. cerevisiae TIM10 strain growth, BacTiter-Glo luminescence, 24 h | inhibition, % at 10 µM | 330,000 compounds, 1.4% hits;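 active means inhibition of 40% or more at the single tested concentration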;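 further: wild-type TIM10 isogenic control strain grown at permissive 25 °C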
# NLRP3 yeast inh = NALP3 inflammasome inhibitors in reconstituted yeast, primary screen, luminescence, uHTS; 330,000 compounds, 0.39% hits; Yeast reconstituted NLRP3/ASC/caspase-1, beta-gal luminescence, 24 h; inhibition, % at 10 µM;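 active means inhibition of 50% or more; inactive means inhibition below 50%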;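 further: plate controls were induced DMSO wells for no effect and uninduced yeast grown without galactose for full effect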
# V-ATPase pH = regulators of yeast V-ATPase proton pumping, primary screen, pHLuorin cytosolic pH fluorescence. S. cerevisiae. response, % at 10 µM. 350,000 compounds, 0.37% hits; in the data active means response mostly above about 7.3%, no sharp cut-off; inactive means mostly below about 5.4%; further: actives read high
# tim10-1 conf = growth inhibitors of tim10-1 mutant yeast, confirmation, single concentration, luminescence, S. cerevisiae; 7,400 compounds, 56% hits; S. cerevisiae tim10-1 ts strain growth, BacTiter-Glo, 24 h; shares compounds with tim10-1 inh; AID 463213, 2010; inhibition, % at 20 µM;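 active means inhibition of yeast growth at or above a set limit in either of two repeat tests at 20 µM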;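 further: tim10-1 mutant grown at permissive 25 °C to find synthetic lethal compounds; 0% = DMSO yeast wells and 100% = medium wells without yeast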
# Numbers without * were called inactive; . = no result shown.
SMILES,tim23-1 inh,NALP1 yeast inh,tim10-1 inh,TIM10 inh,NLRP3 yeast inh,V-ATPase pH,tim10-1 conf
CCn1c(SCc2c(F)cccc2Cl)nnc1-c1ccco1,43,9,49*,13,11,-2,41*
O=C1NC(=O)/C(=C/c2cccc3ccccc23)S1,41,-7,47*,12,44,-3,35*
Cc1ccc(-c2cc(-c3ccccc3)nc(N/N=C/c3cccnc3)n2)cc1,16,.,44*,16,21,-5,25
CC(C)Cn1c(=O)c2ccccc2n2c(CCC(=O)NCC3CCCO3)nnc12 (centres undefined),9,19,15,6,11,0,.
O=C(NC1=NCCS1)C1CCN(S(=O)(=O)c2ccccc2C(F)(F)F)CC1,20,.,10,1,3,3,.
Cc1ccnc(Nc2nc(-c3ccccc3)cs2)c1,29,9,17,9,24,1,.
Cc1c(Cl)cccc1NC(=O)C1=COCCO1,-7,.,-18,-10,14,5,.
COc1cc(C(=O)NCC(=O)NCC(c2ccco2)N2CCCCC2)cc(OC)c1OC (centres undefined),-4,.,-4,7,7,-5,.
CC1CCCCN1C(=O)/C(=C\c1ccccc1)c1ccccc1 (centres undefined),27,3,42*,19,-2,-5,31*
O=C(NNC(=S)NC(=O)C12CC3CC(CC(C3)C1)C2)c1ccncc1,11,21,60*,26,31,1,-16
COCC(=O)N/N=C(\C)CC(=O)NCc1ccco1,7,-7,-10,-2,14,-2,.
COCCN(Cc1ccccc1)C(=S)Nc1ccc(OC(F)F)cc1,30,.,43*,23,23,3,26
O=C(COC(=O)c1cc(=O)[nH]c2ccccc12)Nc1ccc(F)cc1,3,.,-20,-5,4,1,.
COC(=O)c1cc(C(=O)Nc2ccc(S(N)(=O)=O)cc2)cc([N+](=O)[O-])c1,7,26,1,8,0,1,.
O=C(Nc1cccc(C(F)(F)F)c1)N1CCC(c2nc(-c3ccc(F)cc3)no2)CC1,30,6,42*,7,28,-1,39*
Fc1ccc(-n2nnnc2-c2cnc(-c3cccs3)nc2C(F)(F)F)cc1,13,5,41*,33,-18,1,19
COC(=O)c1ccccc1NC(=O)c1sc(=S)n(C)c1N,30,1,46*,35,2,7,22
O=C(O)COc1ccccc1/C=N/n1c(C2CCCCC2)n[nH]c1=S,-4,-12,6,-2,12,-2,.
O=C(c1cc(COc2cccc3cnccc23)on1)N1CCC(c2ccccc2Cl)C1 (centres undefined),32,16,51*,12,-2,4,3
Cc1ccc(-c2noc(CNS(=O)(=O)c3ccccc3)n2)cc1,28,13,33,19,1,-1,.
Cc1cccc(/C(N)=N/OC(=O)c2cccnc2)c1,35,13,38,37,9,3,.
COc1ccccc1-c1ccc(/C=C2/C=C(CC(C)C)OC2=O)o1,31,17,42*,22,16,1,36*
Cn1cccc1C(=O)NC1CCCCC1,0,.,1,3,2,-1,.
CCOC(=O)C1(Cc2ccc(OC)cc2)CCN(C(=O)c2cc3ccccc3[nH]2)CC1,27,30,41*,24,15,2,29
COc1ccc(C(=O)n2nc(C)cc2Nc2ccccc2)cc1,1,24,13,-8,33,4,.
S=C(Nc1ccc(Br)cc1)Nc1ccc2c(c1)OCCO2,34,-10,45*,15,25,4,3
